Assay outcomes as filed in PubChem BioAssay.
Sampled rows, rich in hits. Any-hit rate of the full collection: about 3.1%.
BoNT F protease: inhibitors of Botulinum neurotoxin F light chain protease. 360,000 tested, 0.22% active. AID 588497. inhibition, % at 10 µM. Multiplex microsphere protease cleavage assay, flow cytometry; in the data active = inhibition above about 35%, passing the limit was not always enough; inconclusive = no clear call, values can overlap the other calls; also: plate controls were buffer without enzyme for full effect and enzyme alone for no effect
PriA SSB inh: K. pneumoniae PriA-SSBct interaction inhibition; 430,000 tested, 0.6% active; AlphaScreen SSBct-PriA binding, biotinylated peptide; inhibition, % at 33 µM; in the data active = inhibition mostly above about 37%, no sharp cut-off; inactive = mostly below about 20%;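 also: plate controls were negative control peptide for no effect and reference peptide for full effect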
Bead autofluor: compound fluorescence in toxin protease inhibitor counterscreen. compound autofluorescence counterscreen, microsphere flow cytometry; active compounds read high. fluorescence intensity (concentration not given with the values). 360,000 tested, 3.1% active. AID 624483; in the data active = fluorescence intensity above about 16000; inconclusive = no clear call, values can overlap the other calls
Anthrax LF prot: inhibitors of Bacillus anthracis lethal factor protease; P15917; multiplex microsphere protease cleavage assay, LF; inhibition, % at 10 µM; 360,000 tested, 0.12% active; also: plate controls were buffer without enzyme for full effect and enzyme alone for no effect
BoNT A protease: blocks Botulinum neurotoxin A light chain protease | multiplex microsphere protease substrate cleavage, flow cytometry | inhibition, % at 10 µM | 360,000 tested, 0.17% active; also: plate controls were buffer without enzyme for full effect and enzyme alone for no effect
An asterisk follows results filed as active; ? = inconclusive; . = no result shown. Rule as the data show it, unless noted: active = inhibition above about 30%; inconclusive = no clear call, values can overlap the other calls; inactive = below that.

SMILES	BoNT F protease	PriA SSB inh	Bead autofluor	Anthrax LF prot	BoNT A protease
Cc1nnc2n1N=CC=C(c1ccccc1)S2	7	-2	8594	5	1
CCc1ccc(S(=O)(=O)NCc2nn(CCN3CCCC3)c(=O)c3ccccc23)s1	.	44*	.	.	.
N#Cc1cc(Sc2ccccn2)c(Sc2ccccn2)cc1C#N	-4	-8	17696*	2	-3
COc1cc(OC)cc(-c2cc(N)n(S(=O)(=O)c3cccc4nsnc34)n2)c1	-4	39*	4212	-8	0
CC1(C)C2CCC1(CS(=O)(=O)n1cnc3ccccc31)C(=O)C2 (stereo not given)	.	6	.	.	.
CCOC(=O)c1cccc(NC(=O)CSc2nc3ccccc3c(=O)n2CCOC)c1	-1	-16	22521*	-2	?
O=C(Cc1ccccc1)Nc1ncc(Cc2ccccc2)s1	.	11	.	.	.
CC(C)Oc1ccccc1C=NNc1ccccc1[N+](=O)[O-]	.	82*	.	.	.
Cc1ccc(-n2c(COc3c(C)cccc3C)nnc2SCC(=O)Nc2nccs2)cc1	-1	-21	7812	6	0
COc1ccc(OC)c(-c2cc(C(=O)Nc3c(C)nn(Cc4ccccc4)c3C)no2)c1	-4	-6	11097	-2	-1
CCOC(=O)/C(C(N)=NCCO)=C(/O)c1ccccc1	-1	.	17067*	-4	-1
O=C(N/C(=C\c1ccccc1)C(=O)N1CCOCC1)c1ccccc1Cl	-223	-11	42511*	-33	-142
CCSc1ccccc1C(=O)NCc1ccc2c(c1)OCO2	-9	-7	17574*	-2	-4
COC1CCN(C2CCN(C(=O)c3ccc(-c4cccs4)cc3)CC2)CC1	.	1	.	.	.
CCOc1ccccc1-c1n[nH]c(=S)o1	-6	-1	17280*	-1	-5
Cc1ccc(NC(=O)c2cc3nc(C)cc(C)n3n2)cc1	2	-11	20310*	-4	0
Cc1ccc2c(c1)N(Cc1ccncc1)C(=O)C(C)O2 (stereo not given)	2	-7	22957*	-3	2
O=C(O)CCC(=O)Nc1ccc(Oc2ncnc3cc(Cl)ccc23)nc1	40*	-5	3429	?	9
Cc1onc(-c2ccccc2)c1C(=O)Nc1nc(-c2cc(F)ccc2F)cs1	-1	-13	20225*	-3	0
CC(C)n1nnnc1-c1cc(Cl)cc(Cl)c1	0	-5	23056*	-2	2
Cc1cc(NC(=O)Cn2cnc3c(cnn3-c3cccc(Cl)c3)c2=O)no1	.	-20	.	.	.
N#Cc1nccnc1N1CCC(CNC(=O)C(=O)Nc2ccc(F)c(Cl)c2)CC1	.	-8	.	.	.
O=C(CCN1C(=O)/C(=C\c2cccs2)SC1=S)Nc1ccc(C(=O)O)cc1	-1	-6	5418	1	0
O=C1OCc2cc(NC(=O)C3CCCCC3)ccc21	-2	-7	20191*	0	?
O=C(NCc1cncc(-c2cccs2)c1)c1c(F)cccc1F	.	-7	.	.	.
SMILES	BoNT F protease	PriA SSB inh	Bead autofluor	Anthrax LF prot	BoNT A protease
Cc1cccc(NC(=S)NCc2ccccc2Cl)c1C	37*	-4	4243	-13	2
C=C(C)CN1CCN(c2cc(-c3ccccc3)nc3c(-c4ccccc4)c(C)nn23)CC1	.	-7	.	.	.
Cn1nc(-c2ccc(C(=O)N3CCN(CCO)CC3)cc2)c2ccccc2c1=O	4	-16	21691*	-1	?
CCOc1cc(C2NC(=O)NC(O)(C(F)(F)F)C2C(=O)c2cccs2)ccc1O (stereo not given)	.	-16	.	.	.
CC1(C)Cc2c(sc3nn[nH]c(=O)c23)CO1	-13	-3	4780	-2	0
CCOC(=O)c1ccccc1NC(=O)Cn1c(=O)n(Cc2ccc3c(c2)OCO3)c(=O)c2oc3ccccc3c21	.	-8	.	.	.
Cc1ccc(-c2noc(CSc3nnc(-c4ccncc4)n3-c3ccc(C)cc3)n2)cc1	-11	1	24919*	0	-7
CCOC(=O)N1CCN(C(=O)/C(=C/c2cccc3ccccc23)NC(=O)c2ccc(OC)cc2)CC1	-5	12	24028*	-2	-2
O=C(Cn1nnc(-c2ccc(N3CCOCC3)cc2)n1)OC1CCCCC1	4	-5	21996*	-3	2
CCOCCCn1c(=N)c(C(=O)NCCN2CCOCC2)cc2c(=O)n3cccc(C)c3nc21	-2	19	22990*	0	-1
OC(COc1cccc2ccccc12)CN1CCN(c2ccc(Cl)cc2)CC1 (stereo not given)	35*	2	3947	-3	0
O=C(C[n+]1ccc(CCSc2ccc(F)cc2)cc1)c1ccccc1	-58	46*	6909	-1	20
CCOc1ccc(-n2c(=S)sc3c(=O)[nH]c(SCC(=O)NCc4ccco4)nc32)cc1	4	4	20051*	0	?
O=C(Nc1ncc2c(n1)-c1ccccc1OC2)c1ccc(Cl)cc1Cl	1	-5	16392*	-1	1
Cc1ccc(C(O)P(=O)(OCc2ccccc2)c2ccc(N(C)C)cc2)cc1 (stereo not given)	?	-8	3442	-1	-6
Cc1cc(C(=O)CSc2nnc(-c3ccncc3)n2-c2ccccc2)c(C)n1C	-5	-10	5848	-21	0
CCCCOc1cccc(-c2cc(C(=O)NNC(=S)NCC)c3ccccc3n2)c1	-2	7	19871*	1	-1
Cn1cccc1Cc1nnc(SCC(=O)N2CCOCC2)n1-c1ccc(F)cc1	-3	4	6062	-3	0
CN1CCc2c(sc3c2C(=O)NC(c2ccccn2)N3)C1 (stereo not given)	-18	85*	5953	-14	-1
CCOC(=O)c1ccc(NC(=O)N2CCN(C3CCCCC3)CC2)cc1	-3	-6	16368*	-3	-1
O=C(CN(c1ccc(F)cc1)S(=O)(=O)c1cccnc1)NCc1ccccc1	.	-1	.	.	.
COc1ccc(NC(=O)[C@@H]2CSCCC(=O)N2)cc1Cl	.	-2	.	.	.
Cc1[nH]c(=O)n(C)c(=O)c1CCC(=O)Nc1ccc(S(=O)(=O)N2CCC(C)CC2)cc1	.	7	.	.	.
Cn1c(SCC(=O)Nc2nc3c(s2)CCCC3)nnc1-c1ccccc1	-2	-6	20299*	-6	-1
COc1ccc(OC)c(NC(=O)C2C3C=CC(C3)C2C(=O)NCc2ccccn2)c1 (stereo not given)	-8	-5	21062*	-2	-4
SMILES	BoNT F protease	PriA SSB inh	Bead autofluor	Anthrax LF prot	BoNT A protease
O=C(Nc1ncc2c(n1)-c1ccccc1CC2)c1cccc(Cl)c1	.	0	.	.	.
COC1=C(Nc2ccccc2OC)C(=O)c2ccccc2C1=O	.	68*	.	.	.
CCOc1ccc(-n2c(C)nnc2SCC(=O)N(CC)CC)cc1	-1	-9	19915*	-1	1
CCN(CC)CCN(C(=O)c1c(F)cccc1F)c1nc2ccc(Br)cc2s1	.	-7	.	.	.
O=C(Oc1c(CN2CCOCC2)cc(Cl)c2cccnc12)c1cccc([N+](=O)[O-])c1	.	105*	.	.	.
COc1ccc(CCn2c(=N)c(S(=O)(=O)c3ccc(Cl)cc3)cc3c(=O)n4ccccc4nc32)cc1	-87	6	21901*	-15	-36
CCn1c(Cc2ccccc2)nnc1SCC(=O)Nc1nc(C)c(C)s1	6	5	21539*	0	2
COc1ccc2cc(C(=O)N3CCc4ncncc4C3)[nH]c2c1	.	5	.	.	.
Cc1cc(C)nc(Nc2n[nH]c(COc3ccccc3)n2)n1	-2	-24	2394	-2	0
CC(=O)N1CCc2c(sc(NC(=O)Cn3c(=O)oc4ccccc43)c2C#N)C1	.	-5	.	.	.
COc1ccccc1N(Cc1cc(=O)[nH]c2ccccc12)C(=O)c1ccccc1	6	-13	4743	2	-1
CSC1=C(C#N)C(c2ccccc2C)C(C#N)=C(N)N1 (stereo not given)	-5	-3	23095*	0	?
